Among all 2,100 compounds or so, about 320 (15%) were called active. About 52% were inconclusive and are not listed. The call rests on the fitted dose curve; in most records, active means well fitted cell-killing curve with a large enough effect; inconclusive means small, poorly fitted or top-dose-only effect, or effect the other way; inactive means flat fitted curve, though single readings scatter. The list shows a part of the results. Where a call stands in place of a potency, no number is given.
Assay: Viability Counterscreen for CMV-Luciferase Assay of Inhibitors of ATXN expression; further: nearly all actives have a fitted effect of over 55% in size
Details: HEK-293 CMV-luciferase cells viability, protease fluorescence, 24 h
In short: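 Luminescence read-out: SteadyGlo added, 5 min RT, measured in CMV-luciferase HEK-293 cells after 24 hr compound treatment (several concentrations). Viability counterscreen: 25 uM Gly-Phe-7-amino-4-trifluoromethylcoumarin, 30 min at 37 degree C, fluorescence ex 405/em 540 nm.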
Potency means the concentration at half of the fitted maximal effect.

Row | SMILES | Potency
1 | CC[n+]1c(C=C2C=C(C)OC(C)=C2)sc2ccccc21 | 14.1 µM (active)
2 | CC(=O)c1cccc(NC(=O)C2Cc3c(-c4cccc(C(C)=O)c4)ccnc3O2)c1 (centres undefined) | inactive
3 | N#Cc1c(Oc2ccc3ccccc3c2)sc(C(=O)c2ccccc2)c1N | inactive
4 | O=C(CN1C(=O)c2ccccc2S1(=O)=O)c1ccc(O)c(O)c1 | inactive
5 | Cc1cc(C)nc(/N=C(\N)Nc2ccc(OCc3ccccc3)cc2)n1 | inactive
6 | COc1cccc(/C=N/NC(=O)c2ccc(-c3ccccc3)cc2)c1O | inactive
7 | Cc1cc(C)c(C)c(OC(=O)c2sc(Cl)nc2C)c1 | 20 µM (active)
8 | CCOc1cc(CNCCO)cc(Br)c1OCc1ccccc1 | inactive
9 | O=C(C1CCC(CNS(=O)(=O)c2cccs2)CC1)N1CCN(c2ccc(F)cc2)CC1 (centres undefined) | inactive
10 | CCOc1ccccc1NC(=O)N1CCC(c2nc3ccccc3[nH]2)CC1 | inactive
11 | CC1CCC(CN2C(Nc3ccccc3)=NC[C@@H]2Cc2ccccc2)CC1 (some centres undefined) | inactive
12 | Cc1ccc(S(=O)(=O)c2nc(S(C)(=O)=O)sc2N2CCCCC2C)cc1 (centres undefined) | inactive
13 | CCOC(=O)N1CCN(c2ccnc3cc(Cl)ccc23)CC1 | inactive
14 | COc1ccc(O)c(/C=N/NC(=O)c2ccc(CSc3nc(C)cc(C)n3)cc2)c1 | inactive
15 | Cn1c(/C=C/c2ccc(Cl)cc2)c([N+](=O)[O-])c(=O)n(C)c1=O | 12.6 µM (active)
16 | Cc1ccc2c(Cl)cc(Cl)c(O)c2n1 | inactive
17 | Cc1ccc(OCC(O)Cn2c(=N)n(CCN3CCCCC3)c3ccccc32)cc1 (centres undefined) | inactive
18 | O=C(Nc1ccc(Cl)cc1)Nc1nc(-c2sccc2Br)cs1 | 10 µM (active)
19 | CNc1ccc(Br)cc(C(=O)/C=C/c2ccc3c(c2)OCO3)c1=O | inactive
20 | COc1ccc(Br)cc1C(=O)NC(=S)Nc1ccc(CN2CCOCC2)cc1 | inactive
21 | O=C(N/N=C/c1cc(Br)ccc1O)c1ccncc1 | inactive
22 | NC(N)=N/N=C/c1ccc2cccc(OCc3ccccc3)c2n1 | 14.1 µM (active)

Row | SMILES | Potency
23 | O=S(=O)(c1ccc2c(c1)OCCO2)N1CCC(c2nc3ccc(Cl)cc3[nH]2)CC1 | inactive
24 | FC(F)(F)c1ccc(N2CCN(c3cc(-c4ccccc4)nc4ncnn34)CC2)nc1 | inactive
25 | CCCOCc1ccc(O)c2ncccc12 | inactive
26 | COc1ccc(C(=O)/C=C/c2ccc(OC3CSC3)cc2)cc1OC | inactive
27 | O=C(Cn1cnc([N+](=O)[O-])c1)Nc1cc(Oc2ccc(Cl)cc2Cl)cc([N+](=O)[O-])c1 | inactive
28 | COc1ccc(C(=O)NNC(=S)NC(=O)C(C)(C)C)cc1 | 25.1 µM (active)
29 | NC(=O)c1cccc(-c2ccnc3c2CC(C(=O)Nc2cccc(C(F)(F)F)c2)O3)c1 (centres undefined) | inactive
30 | Cc1cc(N2CCN(Cc3nc(-c4ccc(Cl)cc4)oc3C)CC2)cc(C)n1 | inactive
31 | COCCCNC1=C(Cl)C(=O)c2ccccc2C1=O | 25.1 µM (active)
32 | O=C(N/N=C/c1ccc(O)cc1O)/C(=C/c1ccccc1)CCO | inactive
33 | CCn1c2ccccc2c2cc(NC(=O)COC(=O)C3CCC(=O)N3)ccc21 (centres undefined) | inactive
34 | COc1ccc(-c2csc3ncnc(Sc4nnnn4C)c23)cc1 | inactive
35 | Cc1cc(C)nc(NNS(=O)(=O)c2ccc(F)c(Cl)c2)n1 | inactive
36 | COc1cc(N)ccc1Nc1c2ccccc2nc2ccccc12 | 14.1 µM (active)
37 | COc1cc2c(O)c3c(c(-c4ccc5c(c4)OCO5)c2cc1OC)C(=O)OC3 | inactive
38 | Cc1nn(C)c(C)c1NC(=O)CSc1nc(Cc2ccccc2)nc2c1cnn2-c1ccccc1 | inactive
39 | Cc1ccc(Cl)cc1-c1ccc(C=Nc2ccc(N3CCOCC3)cc2)o1 | inactive
40 | COc1cccc(C(=O)Nc2nc(-c3ccc(S(=O)(=O)N4CCOCC4)cc3)cs2)c1 | inactive
41 | Cc1cc(C)c2nc(N(CCCN(C)C)C(=O)c3ccc4c(c3)OCCO4)sc2c1 | 31.6 µM (active)
42 | CC(C)CCNC(=O)COc1cccc2c1OC(C)(C)C2 | inactive
43 | O=C(CNC(=O)c1ccccc1Br)N/N=C/c1cc(Br)ccc1O | inactive
44 | O=C(CN1CCCc2ccccc21)N/N=C/c1ccccc1O | inactive

Row | SMILES | Potency
45 | CC(=NNC(=O)c1ccncc1)c1ccc(O)cc1O | inactive
46 | N=c1n(CCN2CCCCC2)c2ccccc2n1CC(O)c1ccc(Cl)c(Cl)c1 (centres undefined) | 20 µM (active)
47 | Cn1c(COc2ccc(Cl)cc2)nnc1SCc1ncc(-c2ccccc2)o1 | inactive
48 | Cc1ccc(NC(=O)C2CCN(S(=O)(=O)c3ccc(N4CCCC4=O)cc3)CC2)cc1Cl | inactive
49 | O=c1cnnc(N/N=C/c2ccccn2)[nH]1 | 1.58 µM (active)
50 | Cc1ccc(C(=O)NNC(=O)CCCN2C(=O)/C(=C/c3ccccc3Cl)SC2=S)cc1 | inactive
51 | CCOc1ccccc1C(=O)Nc1ccc2nc(N3CCN(c4ncccn4)CC3)cc(C)c2c1 | inactive
52 | CCCCNC(=O)C1(C)CCCCN1Cc1ccccc1-c1ccccc1 (centres undefined) | inactive
53 | Oc1ccc(Cl)cc1Sc1cc(Cl)ccc1O | 20 µM (active)
54 | COc1ccc(NS(=O)(=O)c2ccc(C(=O)Nc3c(C)n(C)n(-c4ccccc4)c3=O)cc2)cc1 | inactive
55 | COc1ccc(NC(C)C(=O)N/N=C/c2c(O)ccc3ccccc23)cc1 (centres undefined) | 8.91 µM (active)
56 | CCN(CC)C(=O)C1=C(C)N(CCC2=CCCCC2)C(=O)C(CC(=O)NC(c2ccccc2)c2ccccc2)C1 (centres undefined) | inactive
57 | Cc1cc(OCC(=O)Nc2ccc(Br)cc2)cc2c1C(=O)CC(C)(C)O2 | inactive
58 | NC(=O)CC(NC(=O)Cc1ccc(Br)cc1)c1ccc(NC2CCCC2)c([N+](=O)[O-])c1 (centres undefined) | 3.16 µM (active)
59 | O=C(Nc1ccc[n+](CC(=O)c2cccc3ccccc23)c1)c1ccccc1 | 3.16 µM (active)
60 | Cc1ccc(C)n1-c1ccc(C(=O)N2CCC(C(N)=O)CC2)cc1 | inactive
61 | C/C(=N\NC(=O)c1cc(-c2cccnc2)nc2ccccc12)c1ccc(O)cc1O | inactive
62 | COc1cc(Br)cc(/C=N/NC(=O)Cc2ccc(C(F)(F)F)cc2[N+](=O)[O-])c1O | inactive
63 | Cc1ccc(C)c(/C=C/C(=O)c2ccccc(=O)c2O)c1 | 20 µM (active)
64 | Clc1cccc(-c2nc(NCc3cccnc3)c3ccccc3n2)c1 | inactive
